# Assay results from the supplement of paper PMC4237247.
# Where a name gives a salt, the structure may show the parent alone.
# System: HeLa
# Assay: percent cells in S phase; higher = more S arrest
# Conditions: 10 µM; 20 h
# Procedure: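 HTS of 79,827 drug-like compounds at 10 uM. HeLa cells in 384-well plates were treated for 20 h, fixed, stained with Vybrant DyeCycle Green and scanned on an Acumen eX3 cytometer to give per-well cell cycle profiles (% cells in each phase). The plate Z' was 0.51. Only hits are listed: G1 hits >4 SD and S hits >5 SD from the mean.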
row,SMILES,percent cells in S phase
1,Cc1cc(N2CCCCC2)c(F)cc1[N+](=O)[O-] (hit class: S-phase inhibitor),29.5%
2,CC[C@@H](C(=O)[C@@H](C)[C@@H](O)[C@H](C)CCc1ccc(C)c(O)c1C(=O)O)[C@H]1O[C@](CC)([C@H]2CC[C@](O)(CC)[C@H](C)O2)C[C@@H]1C [Lasalocid sodium salt] (hit class: G1-phase inhibitor),8.33%
3,Nc1ccn([C@H]2CC[C@@H](CO)O2)c(=O)n1 [Zalcitabine] (hit class: S-phase inhibitor),21.2%
4,CCN(CC)Cc1c(O)ccc2c(=O)c(-c3ccccc3)coc12 (hit class: S-phase inhibitor),22.3%
5,COc1c(C)c2c(c(O)c1C/C=C(\C)CCC(=O)O)C(=O)OC2 [Mycophenolic acid] (hit class: S-phase inhibitor),27.7%
6,Cn1c(SCc2ccccc2)nc2ccccc2c1=O (hit class: S-phase inhibitor),20.6%
7,C[C@@H]1CCC[C@H](C)N1NC(=O)c1ccc(Cl)c(S(N)(=O)=O)c1 [Clopamide] (hit class: G1-phase inhibitor),8.75%
8,c1ccc2c(c1)Nc1nc3ccccc3nc1O2 (hit class: G1-phase inhibitor),7.38%
9,O=C1c2c(O)ccc(O)c2C(=O)c2c(NCCNCCO)ccc(NCCNCCO)c21 [Mitoxantrone dihydrochloride] (hit class: G1-phase inhibitor),6.2%
10,C[C@@H]1C[C@H]2[C@@H]3C[C@H](F)C4=CC(=O)C=C[C@]4(C)[C@@]3(Cl)[C@@H](O)C[C@]2(C)[C@H]1C(=O)COC(=O)C(C)(C)C [Clocortolone pivalate] (hit class: S-phase inhibitor),23.2%
11,COc1[nH]c2ccccc2c1C=NO (hit class: S-phase inhibitor),19.8%
12,COc1ccc(CSc2nncn2N)cc1 (hit class: S-phase inhibitor),19.7%
13,COc1ccc(C(=O)c2coc3ccc(OC)cc3c2=O)cc1 (hit class: G1-phase inhibitor),7.3%
14,Cc1cc([N+](=O)[O-])ccc1NCc1ccc(F)c(F)c1 (hit class: G1-phase inhibitor),9.44%
15,O=C(COc1ccc(Cl)cc1)NC(Cc1c[nH]c2ccccc12)C(=O)O (configuration not stated) (hit class: G1-phase inhibitor),6.86%
16,CC(=O)C1=C(O)C(=O)N(CC(=O)O)C1c1ccccc1F (configuration not stated) (hit class: S-phase inhibitor),20.4%
17,Cc1ccc(-c2cc(-c3ccccc3Cl)[nH]n2)c(O)c1 (hit class: G1-phase inhibitor),7.81%
